PubChem BioAssay (Tox21)
Inconclusive results are not listed. A number with no mark means an inactive call. The source made the active and inactive calls. Calls come from the whole dose curve; as a rule, active = well fitted curve in the direction sought with a large enough effect in the signal ratio in the repeat runs (not every such curve was filed as active); inconclusive = weak or mixed curves, or effect the other way; inactive = no such curve, though single readings can be large or run the other way; the % refers to the signal ratio.

Each compound was assayed against Estrogen receptor (Homo sapiens) (UniProt P03372) (assay: qHTS assay to identify small molecule antagonists of the estrogen receptor alpha (ER-alpha) signaling pathway (AID 743069)). Conditions: HEK293 ER-alpha-UAS-bla, beta-lactamase ratio, antagonist mode; series mostly up to 69.4 µM; activity, negative = inhibition: at the top concentration.
In short: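 ER-alpha-UAS-bla GripTite HEK293 line; 2% charcoal-stripped FBS overnight; plated, 4 hr 37C/5% CO2; cpd in DMSO + 17beta-estradiol, 18 hr 37C; LiveBLAzer B/G FRET substrate 2 hr RT; fluorescence intensity.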
% is set by controls: 0 for no effect and ±100 for the full control effect.

Chain of Estrogen receptor (Homo sapiens) (P03372 whole entry, looked up): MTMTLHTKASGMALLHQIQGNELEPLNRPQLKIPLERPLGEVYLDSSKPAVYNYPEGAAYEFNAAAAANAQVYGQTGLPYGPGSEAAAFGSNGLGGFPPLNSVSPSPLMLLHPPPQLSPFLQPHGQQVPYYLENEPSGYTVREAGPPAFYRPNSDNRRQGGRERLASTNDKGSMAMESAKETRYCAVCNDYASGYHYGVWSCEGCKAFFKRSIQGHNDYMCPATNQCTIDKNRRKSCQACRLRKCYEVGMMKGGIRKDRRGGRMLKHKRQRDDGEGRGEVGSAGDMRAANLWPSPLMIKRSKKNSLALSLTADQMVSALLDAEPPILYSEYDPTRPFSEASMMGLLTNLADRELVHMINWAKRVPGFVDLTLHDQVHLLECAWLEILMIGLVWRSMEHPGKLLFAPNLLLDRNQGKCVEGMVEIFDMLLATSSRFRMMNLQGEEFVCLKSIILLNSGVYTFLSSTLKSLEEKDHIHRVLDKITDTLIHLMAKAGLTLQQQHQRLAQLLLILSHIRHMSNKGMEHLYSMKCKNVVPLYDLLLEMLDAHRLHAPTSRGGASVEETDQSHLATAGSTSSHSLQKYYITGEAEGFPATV

For `C=CC(=O)O`, the Potency was “inactive”.
With `CCCCCCCCCCCC(=O)OCC(O)CO` (configuration not stated) the Potency was “inactive”.
With `CC[C@H]1OC(=O)[C@H](C)[C@@H](O[C@H]2C[C@@](C)(OC)[C@@H](O)[C@H](C)O2)[C@H](C)[C@@H](O[C@@H]2O[C@H](C)C[C@H](N(C)C)[C@H]2O)[C@](C)(O)C[C@@H](C)CN(C)[C@H](C)[C@@H](O)[C@]1(C)O` the Potency was “inactive”.
For `CC[C@H]1OC(=O)[C@H](C)[C@@H](O[C@H]2C[C@@](C)(OC)[C@@H](O)[C@H](C)O2)[C@H](C)[C@@H](O[C@@H]2O[C@H](C)C[C@H](N(C)C)[C@H]2O)[C@](C)(O)C[C@@H](C)/C(=N\OCOCCOC)[C@H](C)[C@@H](O)[C@]1(C)O`, the Potency was “inactive”.

In order of rising “activity, negative = inhibition” value:
1. CC1=C2[C@@H]([C@H](C)CC[C@H]2/C=C(\C)C(=O)O)[C@H](O)C1  -54.7%
2. CC(C)(C)C1(CCc2ccc(Cl)cc2)CO1 (configuration not stated)  -19.5%
3. CCCCCCCCCCCCCCCC(=O)OCC  -16.2%
4. CC1CCCC(=O)C1=O (configuration not stated)  -11.3%
5. CC(C)CC(O)CC(C)C  -10.9%
6. OCC(CO)n1cnc(-c2ccc(F)cc2)c1-c1ccnc(Oc2ccccc2)n1  -6.88%
7. O=P(O)(O)Oc1ccccc1  -6.01%
8. CC(C)C1CCC(C(=O)N[C@H](Cc2ccccc2)C(=O)O)CC1 (some centres not stated)  -4.71%
9. CC(=O)OCCC1CCCCC1  -4.37%
10. CNC1CCCN(c2c(F)cc3c(=O)c(C(=O)O)cn(C4CC4)c3c2OC)C1 (configuration not stated)  -3.24%
11. O=C(O)CNC(=O)c1ccccc1I  -2.38%
12. CC(C)C(=O)OCCOc1ccccc1  -2.23%
13. O=c1[nH]c2cc(C(F)(F)F)c(N3CCOCC3)cc2n(CP(=O)(O)O)c1=O  -2.2%
14. CN1C(CSCC(F)(F)F)Nc2cc(Cl)c(S(N)(=O)=O)cc2S1(=O)=O (configuration not stated)  -2%
15. O=C(O)c1cccc(Oc2ccccc2)c1  3.15%
16. Cc1ccc(S(=O)(=O)NC(=O)NC2CCCCC2)cc1  3.21%
17. CNc1c2c(nn1C)CCCC2  3.3%
18. O=C(NC(Cc1cc(=O)[nH]c2ccccc12)C(=O)O)c1ccc(Cl)cc1 (configuration not stated)  3.56%
19. COc1cc(NS(=O)(=O)c2ccc(N)cc2)nc(C)n1  5.34%
20. CC(C)COC(=O)COc1cc(Cl)c(Cl)cc1Cl  5.41%
21. C=CC(=O)NC(C)C  6.43%
22. CC(C)N(C)C  8.9%
23. O=C(Nc1ccc(C(=O)O)c(O)c1)c1ccccc1  10.1%
24. Cc1cn([C@H]2C[C@H](F)[C@@H](CO)O2)c(=O)[nH]c1=O  10.7%
25. Cc1ccc(N(CCO)CCO)cc1  15.8%
26. CC(C)(O)CCc1ccccc1  16.2%
27. O=C(CCS)OCC(COC(=O)CCS)(COC(=O)CCS)COC(=O)CCS  41.3%

In order of falling “activity, negative = inhibition” value:
1. CC(C)(C)S  20.1% [at 79.1 µM]
2. Cc1cccc2sc(N)nc12  13.9% [at 79.1 µM]
3. O=CNNC=O  8.63% [at 79.1 µM]
4. CCC(CO)(CO)CO  -3.52% [at 79.1 µM]
5. ClC1=C(Cl)C1(Cl)Cl  -5.62% [at 79.1 µM]

With `CCCCCCC(O)CCOC(C)=O` (configuration not stated) the “activity, negative = inhibition” value was -16.2% [at 214 µM].
